Compounds without any hit were thinned out: in the full panel of roughly 79,000, 15% have a hit. Unmarked numbers belong to inactive results. The source made the active and inactive calls. Cut-off read from the data, not from the text of the source: active = growth inhibition above about 70%; inactive = the rest. Residues, ends and D or L forms follow the SMILES beside them. *: point of attachment. Fmoc = O=C(OCC1c2ccccc2-c2ccccc21)*; Boc = CC(C)(C)OC(=O)*
test: NCI Yeast Anticancer Drug Screen. Data for the wt2 strain (AID 169);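 note: 0% = growth of vehicle-treated yeast cultures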; conditions: S. cerevisiae wt2 strain growth inhibition; at 3.7 µM; active compounds read high
Summary of the method: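 Growth of compound-treated yeast is measured and expressed as inhibition relative to vehicle-only controls.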

| SMILES | growth inhibition |
| --- | --- |
| OC(Cc1cccc2ccccc12)CN1CCC(c2ccccc2)CC1 (stereo not drawn) | 52% |
| C1=CCN([B-](c2ccccc2)[C+]2CCCCC2)C=C1 | 7% |
| O=[N+]([O-])c1cc[n+]([O-])c(Cl)c1 | -50% |
| CCCNC(=O)OCc1c(COC(=O)NCCC)c(-c2ccc(Cl)c(Cl)c2)n2c1CCC2 | -16% |
| CC1(C)CC(=O)C(C(=O)Nc2cccs2)=C(O)C1 | 14% |
| O=C(NO)c1coc2ccccc2c1=O | -4% |
| COc1ccc(C(C)c2cc3c(cc2OCC(C)=O)OCO3)cc1 (stereo not drawn) | 4% |
| CCS(=O)(=O)Nc1ccc(Nc2c3ccccc3nc3ccccc23)c(OC)c1 | -47% |
| O=S(=O)(c1ccccc1)N1CN2CN(C1)CN(S(=O)(=O)c1ccccc1)C2 | 9% |
| CC1=NN(C(=O)c2ccccc2O)C(=O)/C1=C/c1ccco1 | 31% |
| O=C1C=C(Br)C(=O)c2ccccc21 | 28% |
| C[N+](C)([O-])CCCNc1c2ccccc2nc2cccc([N+](=O)[O-])c12 | 20% |
| Cc1cccc2c(NCCCN(C)C)c3c([N+](=O)[O-])ccc(C)c3nc12 | 15% |
| OC1(c2ccccc2)C2CC=CC2C1(c1ccccc1)c1ccccc1 (stereo not drawn) | -11% |
| C[n+]1c(-c2ccc(/C=N/NC(=O)c3ccc(C(=O)N/N=C/c4ccc(-c5cn6ccccc6[n+]5C)cc4)cc3)cc2)cn2ccccc21 | 27% |
| CCN(CC)CCC(=O)Nc1ccc2sc3ccccc3c(=O)c2n1 | -3% |
| O=[N+]([O-])c1ccc2nc(=S)[nH]n2c1 | -1% |
| COc1cc([N+](=O)[O-])c2ncccc2c1Br | 0% |
| CC(C)(C)OC(=O)NCCCCC(NC(=O)C(Cc1c[nH]c2ccccc12)NC(=O)OCC1c2ccccc2-c2ccccc21)C(=O)O (stereo not drawn) (Fmoc-Trp-Lys(Boc)-OH; configuration not given here) | -2% |

same assay, conditions: S. cerevisiae wt2 strain growth inhibition; at 11.0 µM; active compounds read high

| SMILES | growth inhibition |
| --- | --- |
| CC(C)C(=O)CC(Sc1ccc(N)cc1)c1ccccc1 (stereo not drawn) | 10% |
| CC(C)OP(=O)(OC(C)C)/C(Cl)=N/Nc1ccc([N+](=O)[O-])cc1 | 39% |
| O=[N+]([O-])c1cc(Cl)ccc1S(=O)(=O)c1ccc(Cl)cc1[N+](=O)[O-] | 21% |
| CCCCCCNCCCNc1c2cc(OC)ccc2nc2cccc([N+](=O)[O-])c12 | 12% |
| N#CCC(=O)N/N=C(\c1ccccc1)C(c1ccccc1)C1(O)C(=O)Nc2c(Cl)ccc(Cl)c21 (stereo not drawn) | -3% |
| CN(C)CCNCCCNc1c2ccccc2nc2cccc([N+](=O)[O-])c12 | 11% |
| CCC[CH2][Ge]([CH2]CCC)([CH2]CCC)[O]C(=O)C(O)c1ccccc1 (stereo not drawn) | 16% |
| COc1ccc(-c2cc(-c3cc(C)cc(Cl)c3O)nc3[nH]c(=S)[nH]c(=S)c23)cc1 | -4% |
| O=[N+]([O-])c1ccc(/C=C\c2ccc3c(c2)OCO3)c([N+](=O)[O-])c1 | -1% |
| O=C1c2ccccc2N2OC3(N4CCCC4)CCCCC3C12c1ccccc1 (stereo not drawn) | -14% |
| CC(C)OC(=O)NNc1cc(Cl)ccc1Cl | 23% |
| Cc1oc2ccccc2c(=O)c1Cn1nnc2ccccc21 | -1% |
| CC1(C)OC(=O)C(=Cc2ccc([N+](=O)[O-])s2)C(=O)O1 | -7% |
| CCN(CC)CCCNc1ccc([N+](=O)[O-])c2nc3ccc(OC)cc3c(NCCCN(CC)CC)c12 | 1% |
| COc1cccc(/C=C2\S/C(=N/Nc3nc(-c4ccc([N+](=O)[O-])cc4)cs3)NC2=O)c1O | 76% (active) |
| OC(Cc1cccc2ccccc12)CN1CCC(c2ccccc2)CC1 (stereo not drawn) | 72% (active) |
| C1=CCN([B-](c2ccccc2)[C+]2CCCCC2)C=C1 | 3% |

| SMILES | growth inhibition |
| --- | --- |
| O=[N+]([O-])c1cc[n+]([O-])c(Cl)c1 | -42% |
| CCCNC(=O)OCc1c(COC(=O)NCCC)c(-c2ccc(Cl)c(Cl)c2)n2c1CCC2 | -27% |
| CC1(C)CC(=O)C(C(=O)Nc2cccs2)=C(O)C1 | 17% |
| O=C(NO)c1coc2ccccc2c1=O | -3% |
| COc1ccc(C(C)c2cc3c(cc2OCC(C)=O)OCO3)cc1 (stereo not drawn) | -5% |
| CCS(=O)(=O)Nc1ccc(Nc2c3ccccc3nc3ccccc23)c(OC)c1 | -42% |
| O=S(=O)(c1ccccc1)N1CN2CN(C1)CN(S(=O)(=O)c1ccccc1)C2 | -14% |
| CC1=NN(C(=O)c2ccccc2O)C(=O)/C1=C/c1ccco1 | 80% (active) |
| O=C1C=C(Br)C(=O)c2ccccc21 | 90% (active) |
| C[N+](C)([O-])CCCNc1c2ccccc2nc2cccc([N+](=O)[O-])c12 | 26% |
| Cc1cccc2c(NCCCN(C)C)c3c([N+](=O)[O-])ccc(C)c3nc12 | 49% |
| OC1(c2ccccc2)C2CC=CC2C1(c1ccccc1)c1ccccc1 (stereo not drawn) | -8% |
| C[n+]1c(-c2ccc(/C=N/NC(=O)c3ccc(C(=O)N/N=C/c4ccc(-c5cn6ccccc6[n+]5C)cc4)cc3)cc2)cn2ccccc21 | 63% |
| CCN(CC)CCC(=O)Nc1ccc2sc3ccccc3c(=O)c2n1 | 2% |
| O=[N+]([O-])c1ccc2nc(=S)[nH]n2c1 | -2% |
| COc1cc([N+](=O)[O-])c2ncccc2c1Br | 5% |
| CC(C)(C)OC(=O)NCCCCC(NC(=O)C(Cc1c[nH]c2ccccc12)NC(=O)OCC1c2ccccc2-c2ccccc21)C(=O)O (stereo not drawn) (Fmoc-Trp-Lys(Boc)-OH; configuration not given here) | -4% |

— PubChem BioAssay (NCI)
